Results on 61 molecules are retold here after PubChem BioAssay AID1010 (Sanford-Burnham Center for Chemical Genomics, 2008).

The campaign covered roughly 48,000 compounds. About 160 (0.33%) were called active.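 Rule for the calls: active = survival measured by cellular ATP above 50% at 15 µg/ml in the first screen; inactive = the rest.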 The entries come from a sample that favours actives as a whole.

The experiment can be described thus: protection against thapsigargin ER stress killing – CSM14.1 cells, ATP luminescence, primary screen (AID 1010).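 Note: cell death triggered by about 15 µM thapsigargin; ATP read 24 h after thapsigargin was added; plate controls were thapsigargin with DMSO for no effect and DMSO without thapsigargin for full effect.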 The settings on record: CSM14.1 thapsigargin ER stress survival, active compounds read high, screened at 15 µg/mL (by protocol).
As to `COc1cc(/C=C2/NC(=S)NC2=O)ccc1OCc1ccccc1Cl`, the relative survival (cellular ATP) was 1.9% (inactive).

`CCOCCOCCN1C(=O)c2ccccc2C1=O`: the relative survival (cellular ATP) was 6.5% (inactive). As to `CC(=O)N(C1=C(Cl)C(=O)c2ccccc2C1=O)c1cccc(Br)c1`, the relative survival (cellular ATP) is 11.1% (inactive).

For `CCc1c(C)sc(NC(=O)CCc2ccc(OC)cc2)c1C#N`, the relative survival (cellular ATP) was 4.9% (inactive). On to `CCCCCCCCC(=O)N/N=C/c1ccsc1C`, for which the relative survival (cellular ATP) is 2.5% (inactive).

For `CN(C1=NS(=O)(=O)c2ccccc21)c1ccccc1`, the relative survival (cellular ATP) was 3.5% (inactive). For the molecule `CC(C)(C)C(=O)CN1C2=NCCN2c2ccccc21`, the relative survival (cellular ATP) is -3.6% (inactive). `O=S(=O)(O)c1cc(-n2nc3ccc4c(S(=O)(=O)O)cccc4c3n2)ccc1/C=C/c1ccccc1`: the relative survival (cellular ATP) was 6.1% (inactive). To `O=C(NC1CCCCCC1)c1ccc([N+](=O)[O-])o1` belongs -27.9% (inactive); to `COc1ccc(C2C3=C(CC(C)(C)CC3=O)Nc3ccccc3N2C(=O)c2ccc(Cl)cc2)cc1OC` (stereo unspecified), 59.4% (active). With `CCOc1ccc(N2C(=O)CC(NCc3cccnc3)C2=O)cc1` (stereo unspecified), the relative survival (cellular ATP) is 5.5% (inactive). As for `COc1ccc(N2C(=O)c3ccc(C(=O)Nc4cccc(O)c4)cc3C2=O)cc1`, the relative survival (cellular ATP) was 2% (inactive). As to `Cc1ccc(N2C(=O)/C(=C/c3sccc3C)SC2=S)cc1`, the relative survival (cellular ATP) was 9.2% (inactive).

Consider `COc1ccc(/C=C2\SC(=S)N(CC(=O)OCCN(C)C)C2=O)cc1`, for which the relative survival (cellular ATP) was -6.1% (inactive).

Consider `C/C(=N\NC(=O)c1cccc([N+](=O)[O-])c1)c1cccnc1`, for which the relative survival (cellular ATP) is 2.9% (inactive). To `O=C(NNC(=O)c1cc(NC(=O)c2ccc([N+](=O)[O-])cc2)cc(C(=O)NNC(=O)c2ccccc2)c1)c1ccccc1` belongs 10% (inactive). With `O=c1nc2cc3[nH]c4c(=O)c5ccccc5c4[nH]c3cc2n1`, the relative survival (cellular ATP) was 12.2% (inactive). To `CC(=O)Nc1ccc(S(=O)(=O)Nc2ccc(Br)c(Cl)c2)cc1` belongs 5.8% (inactive); to `COc1ccc(C2CC(c3cccs3)=NN2c2ccc(F)cc2)cc1OC` (stereo unspecified), 3.6% (inactive); to `O=C(CCCN1C(=O)c2cccc3cccc(c23)C1=O)N1CCN(Cc2ccc3c(c2)OCO3)CC1`, 77.5% (active). Take `CCCCc1ccc(/C=N/Nc2ccc([N+](=O)[O-])cc2)s1`: the relative survival (cellular ATP) was 5% (inactive). In the case of `COc1ccc(NC(=O)c2cccc(F)c2)cc1OC` it was 24.8% (inactive); in that of `CCOc1cccc(-c2cc(C(=O)N3CCCCCC3)c3ccccc3n2)c1`, 3.9% (inactive). To `O=C(NCCC1=CCCCC1)c1cc(Cl)ccc1[N+](=O)[O-]` belongs 5.6% (inactive); to `NC(=O)c1c(NC(=O)c2ccc(Br)cc2)sc2c1CCCCCC2`, 3.1% (inactive); to `CC(=O)C1=C(O)C(=O)N(CC2CCCO2)C1c1ccc(C(C)C)cc1` (stereo unspecified), -5.9% (inactive). For `Clc1ccc(/C=N\N2CCN(C(c3ccccc3)c3ccccc3)CC2)cc1`, the relative survival (cellular ATP) is 9.1% (inactive). Turning to `CC1(C)CC(=O)C2=C(C1)Nc1ccccc1N(C(=O)Cc1ccccc1)C2c1cccc(F)c1` (stereo unspecified), the relative survival (cellular ATP) is 0.5% (inactive). As to `O=C(NC(CO)(CO)CO)c1cccc(-c2ccc(O)cc2)c1`, the relative survival (cellular ATP) was -1.2% (inactive). Take `O=C(CSc1nnc(-c2cccs2)n1-c1ccccc1)c1cccc([N+](=O)[O-])c1`: the relative survival (cellular ATP) is -3.1% (inactive). On to `COc1ccc(NC(=O)/C(C#N)=C/c2ccccc2[N+](=O)[O-])cc1`, for which the relative survival (cellular ATP) is 2.4% (inactive).

Turning to `COC(=O)C(C)NC(=O)CCC1CCCCC1` (stereo unspecified), the relative survival (cellular ATP) is 4.2% (inactive). `Cn1nc(-c2ccc(Br)cc2)cc1N`: the relative survival (cellular ATP) was -2.2% (inactive). Consider `CCCCOc1ccccc1C1Nc2ccccc2NC2=C1C(=O)CC(c1ccc(OC)c(OC)c1)C2` (stereo unspecified), for which the relative survival (cellular ATP) was 76.5% (active). In the case of `COc1cc(NC(=O)COc2ccc(Br)cc2C(C)(C)C)c(OC)cc1Cl`, the relative survival (cellular ATP) is 11.7% (inactive). In the case of `O=C1/C(=C/c2ccc(F)cc2)SC(=S)N1c1ccc(F)cc1` it was -1.4% (inactive).

As for `COc1ccc(C2Sc3ccccc3NC3=C2C(=O)c2ccccc23)cc1` (stereo unspecified), the relative survival (cellular ATP) was 5.1% (inactive).

In the case of `Cc1ccc(C(=O)Nc2ccc(NC(=O)c3ccccc3)cc2)cc1S(=O)(=O)N1CCOCC1`, the relative survival (cellular ATP) was 5% (inactive). On to `O=C(CNC(=O)C(c1ccccc1)c1ccccc1)N/N=C/c1cn[nH]c1-c1ccccc1`, for which the relative survival (cellular ATP) was 49.7% (inactive).

Take `COc1ccccc1/C=N/NC(=O)c1cc(C23CC4CC(CC(C4)C2)C3)[nH]n1`: the relative survival (cellular ATP) was 3% (inactive). For `COC(=O)c1ccc(/C=C2\SC(=S)N(CCCC(=O)Nc3nccs3)C2=O)cc1`, the relative survival (cellular ATP) is -4% (inactive). In the case of `O=[N+]([O-])c1ccc(C2Nc3ccc(Br)cc3C3C=CCC32)cc1` (stereo unspecified) it was 6.4% (inactive). In the case of `CCCN1C(=O)c2ccccc2NC1c1ccc(O)c(OC)c1` (stereo unspecified) it was -2.6% (inactive); in that of `COc1ccc2ccccc2c1-c1cc(C(=O)NN)[nH]n1`, -1% (inactive); in that of `CC(NC(=O)C(F)(Cl)C(F)(F)F)c1ccccc1` (stereo unspecified), -2.2% (inactive). Take `COc1ccc(C2CC(=O)C3=C(C2)Nc2ccccc2NC3c2cccc(C)c2)cc1` (stereo unspecified): the relative survival (cellular ATP) is 102% (active). In the case of `CCc1cccc(C)c1NC(=O)c1ccc(C)c([N+](=O)[O-])c1`, the relative survival (cellular ATP) was 0.4% (inactive).

For `COC(=O)C1=C(C)NC2=C(C(=O)CC(c3ccc(OC)c(OC)c3)C2)C1c1ccc(OC)c(OC)c1` (stereo unspecified), the relative survival (cellular ATP) was 8.8% (inactive).

Turning to `O=C(NCCc1ccccc1)/C(=C/c1ccc(-c2cccc([N+](=O)[O-])c2)o1)NC(=O)c1ccccc1`, the relative survival (cellular ATP) is 8.1% (inactive). In the case of `COC(=O)C1=C(C)NC2=C(C(=O)c3ccccc32)C1c1ccc(-c2ccc([N+](=O)[O-])cc2C)o1` (stereo unspecified) it was 7.6% (inactive); in that of `O=C1NC(=S)S/C1=C\c1ccccc1OS(=O)(=O)c1ccc([N+](=O)[O-])cc1`, 3.7% (inactive); in that of `COc1cc2ccccc2cc1C(=O)Nc1ccccc1C`, -5.9% (inactive). For `Cc1cccc(C)c1OCC(=O)Nc1sc2c(c1C(N)=O)CCC2`, the relative survival (cellular ATP) is 10.1% (inactive). As to `COCCCN1C(=O)c2cccc3cccc(c23)C1=O`, the relative survival (cellular ATP) is 0.8% (inactive).

Regarding `O=C1C=CC(=O)N1Nc1c(Cl)cc(Cl)cc1Cl`, the relative survival (cellular ATP) is -7.8% (inactive).

In the case of `CCOC(=O)c1ccc(NS(=O)(=O)c2cc(C(=O)Nc3ccccc3)ccc2C)cc1`, the relative survival (cellular ATP) was 4.6% (inactive).

As to `O=S(=O)(/N=C/c1ccccc1)c1cccs1`, the relative survival (cellular ATP) is 1.2% (inactive). On to `O=C(CCc1ccccc1)Nc1ccccc1-c1ccccc1`, for which the relative survival (cellular ATP) is 2.5% (inactive).

For the molecule `CCn1c(C(O)c2cc(OC)ccc2OC)nc2ccccc21` (stereo unspecified), the relative survival (cellular ATP) was 1.7% (inactive).

For the molecule `COc1ccc(/C=C(/NC(=O)c2ccco2)C(=O)Nc2ccc(C(C)=O)cc2)cc1`, the relative survival (cellular ATP) is 2.4% (inactive).

For `COc1ccc(-c2cc(C(=O)Nc3c(C)cccc3C)c3ccccc3n2)cc1`, the relative survival (cellular ATP) was 0.1% (inactive).
